# Test results published in PubChem BioAssay (NCATS).
# Inconclusive results are not listed. A call without a number means that no potency is given here. Active and inactive are the calls of the source. Calls follow the shape of the dose curve; as a rule, active = well fitted curve in the direction sought with a large enough effect; inconclusive = small, poorly fitted or top-dose-only effect, or another doubt; inactive = no such curve, though single readings can be large; an effect the other way counts as inactive or inconclusive. *1 amine or outer side, *2 acyl side, *3 side chain or, on linkers, in order; H or OH if unused. Where a SMILES comes first, the peptide text is derived from it. Bridges are numbered along the chain shown (N, C = ends). Roman numbers before positions name the chains, in order. [ ]: non-standard residue; d: D form. ξ: configuration not given here. Actinocin(9to1) = Cc1c2oc3c(C)ccc(C(=O)[*:1])c3nc-2c(C(=O)[*:2])c(N)c1=O; ξNMeV = CNC(C(=O)O)C(C)C; ξV = CC(C)C(N)C(=O)O; Sar = CNCC(=O)O
# How the values were obtained:
# [1] = system: Zika virus NS2B-NS3 protease (unlinked complex); assay: Primary screen GU Rhodamine qHTS for Zika virus inhibitors: Unlinked NS2B-NS3 protease assay (AID 1347159); also: nearly all actives have a fitted effect of over 60% in size; also: potency is read from the fitted curve at half-maximal effect
# Procedure, shortened: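 Unlinked NS2B/NS3, 25 nM; Rhod110 peptide, 1.5 microM; compounds, up to 114 microM. Reaction run 15 min at RT in 10 mM Tris-HCl pH 8.0, 0.01% Tween 20; kinetic fluorescence change fitted with a 4-parameter Hill model.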
# [2] = Confirmatory screen NINDS Rhodamine qHTS for Zika virus inhibitors (AID 1347161); settings: purified enzyme assay, Rhodamine110 substrate fluorescence, 15 min; also: potency is read from the fitted curve at half-maximal effect; nearly all actives have a fitted effect of over 60% in size
# Procedure, shortened: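 Each compound, titrated, sat 15 min with 25 nM linked protease before 1.5 microM Rhodamine110 substrate went in. Fluorescence gain over the next 15 min, in pH 8.0 Tris with Tween 20, gave Hill-fitted curves.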
# [3] = Vero cells viability qHTS for Zika virus inhibitors (AID 1347167)
# Procedure, shortened: (§1)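 Luminescent ATP readout (CellTiter Glo) after 30 min at 37 degrees C gives viability; cells in DMEM + 4% FBS were treated 24 to 48 hours with compound, following overnight attachment.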
# [4] = HepG2 cells viability qHTS for Zika virus inhibitors (AID 1347168)
# Procedure, shortened: as §1
# [5] = Tertiary RLuc qRT-PCR qHTS assay for Zika virus inhibitors (AID 1347169); also: nearly all actives have a fitted effect of over 55% in size; also: potency is read from the fitted curve at half-maximal effect
# Procedure, shortened: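 Orthogonal cell-based infection assay using recombinant ZIKV-RLuc (Cambodian) in Vero cells; compound added prior to virus at MOI 1-2. Incubation lasts 48-72 hrs at 37 degrees C before live-cell Renilla substrate is added and luminescence measured.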
# [6] = system: Zika virus NS2B-NS3 protease (linked construct); assay: Primary screen NINDS Rhodamine qHTS for Zika virus inhibitors (AID 1347160); also: nearly all actives have a fitted effect of over 55% in size; also: potency is read from the fitted curve at half-maximal effect
# Procedure, shortened: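 Single-chain NS2B-NS3 protease, 25 nM, pH 8.0; compounds preincubated 15 min. Activity: Rhodamine110 release from 1.5 microM substrate over 15 min, room temperature, data fitted to 4-parameter Hill.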
# [7] = system: Zika virus NS2B-NS3 protease (linked); assay: 384 well plate NINDS AMC confirmatory qHTS for Zika virus inhibitors (AID 1347163); also: potency is read from the fitted curve at half-maximal effect; nearly all actives have a fitted effect of over 50% in size
# Procedure, shortened: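 Fluorescence at 355/460 nm was read after 25 minutes of cleavage of 30 microM Ac-VKTGKR-AMC at room temperature, in the dark. Before substrate addition, compounds (up to 1 mM final) sat ~15 minutes with 5, 30 or 60 nM linked protease. Signals were normalized to no-enzyme and no-inhibitor wells.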
# [8] = system: Zika virus NS2B-NS3 protease (linked construct); assay: 384 well plate NINDS Rhodamine confirmatory qHTS for Zika virus inhibitors (AID 1347164); also: nearly all actives have a fitted effect of over 65% in size; also: potency is read from the fitted curve at half-maximal effect
# Procedure, shortened: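 Compounds are incubated about 15 minutes with linked protease (5, 30 or 60 nM final). Rhodamine 110-tagged Ac-LKRR substrate (10 microM final) is added and fluorescence measured after 25 minutes.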
# [9] = OV-KATE Cancer Cell Toxicity qHTS against the NCATS CANVASS Library (AID 1347345)
# Procedure, shortened: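 In this cytotoxicity screen, 1000 cells per well rested 4 hours, then received compound (11 concentrations) for a 72-hour incubation; an ATP-dependent luminescent signal (CellTiter-Glo) was the endpoint.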
# [10] = target: Lysine-specific demethylase 5B (Homo sapiens) (UniProt Q9UGL1); assay: Optimization screen for KDM5B Histone Demethylases FDH coupled qHTS against the LOPAC library (AID 1347166)
# Procedure, shortened: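 KDM5BDeltaAP (200nM final) in 50mM HEPES pH 7.5, 0.01% Tween-20 was preincubated with compound for 10 min at room temperature. A substrate mix of 12.5uM H3K4Me3, 25uM a-ketoglutarate, ascorbate, Fe2+, NAD+ and formaldehyde dehydrogenase was then added. NADH fluorescence (340/450 nm) was read initially and after 30 min.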
# Lysine-specific demethylase 5B (Homo sapiens), sequence (Q9UGL1 whole entry, looked up): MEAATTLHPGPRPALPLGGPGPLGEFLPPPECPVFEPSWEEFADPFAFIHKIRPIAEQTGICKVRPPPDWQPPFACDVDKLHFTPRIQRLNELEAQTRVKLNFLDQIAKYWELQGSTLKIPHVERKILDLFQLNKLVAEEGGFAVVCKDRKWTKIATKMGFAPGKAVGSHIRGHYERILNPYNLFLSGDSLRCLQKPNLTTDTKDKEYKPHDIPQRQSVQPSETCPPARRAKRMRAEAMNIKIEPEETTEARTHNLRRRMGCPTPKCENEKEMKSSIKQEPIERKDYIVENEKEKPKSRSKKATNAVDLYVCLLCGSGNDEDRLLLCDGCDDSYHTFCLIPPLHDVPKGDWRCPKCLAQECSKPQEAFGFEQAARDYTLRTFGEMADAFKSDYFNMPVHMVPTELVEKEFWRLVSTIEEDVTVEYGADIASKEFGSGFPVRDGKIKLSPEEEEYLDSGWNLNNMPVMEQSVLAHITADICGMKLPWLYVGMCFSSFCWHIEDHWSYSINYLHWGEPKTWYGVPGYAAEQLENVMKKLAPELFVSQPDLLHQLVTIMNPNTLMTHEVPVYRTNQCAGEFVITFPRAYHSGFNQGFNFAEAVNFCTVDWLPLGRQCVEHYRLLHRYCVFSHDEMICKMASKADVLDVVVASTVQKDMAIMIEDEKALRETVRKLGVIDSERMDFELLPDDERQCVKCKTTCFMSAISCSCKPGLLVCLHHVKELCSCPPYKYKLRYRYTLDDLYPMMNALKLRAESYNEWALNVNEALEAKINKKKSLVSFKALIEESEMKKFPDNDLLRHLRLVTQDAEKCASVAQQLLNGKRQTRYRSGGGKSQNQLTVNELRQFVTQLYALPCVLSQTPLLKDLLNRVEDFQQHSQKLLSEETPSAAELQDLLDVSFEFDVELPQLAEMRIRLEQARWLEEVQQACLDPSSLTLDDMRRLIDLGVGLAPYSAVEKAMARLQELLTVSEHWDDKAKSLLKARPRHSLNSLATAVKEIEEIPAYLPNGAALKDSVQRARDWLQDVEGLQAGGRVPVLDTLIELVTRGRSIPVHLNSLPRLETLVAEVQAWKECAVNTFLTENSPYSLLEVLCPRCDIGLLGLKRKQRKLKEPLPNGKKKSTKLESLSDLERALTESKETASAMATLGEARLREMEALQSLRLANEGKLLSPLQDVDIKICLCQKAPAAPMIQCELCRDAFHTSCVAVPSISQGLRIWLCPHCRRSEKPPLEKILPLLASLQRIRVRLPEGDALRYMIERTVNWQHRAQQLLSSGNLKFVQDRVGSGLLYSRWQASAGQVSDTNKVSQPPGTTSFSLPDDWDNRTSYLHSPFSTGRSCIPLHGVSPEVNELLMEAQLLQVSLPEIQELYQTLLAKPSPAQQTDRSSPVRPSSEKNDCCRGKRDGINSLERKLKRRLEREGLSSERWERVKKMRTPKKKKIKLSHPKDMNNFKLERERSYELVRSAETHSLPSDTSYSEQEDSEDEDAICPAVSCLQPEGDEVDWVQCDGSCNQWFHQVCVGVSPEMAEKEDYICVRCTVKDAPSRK
smiles,measurement,setting,value
CC(C)(O)C1CC=C(C(=O)OCC2OC(Oc3c(O)cc(C(=O)O)cc3O)C(O)C(O)C2O)CC1 (stereo not given),Potency,[1],inactive
same,Potency,[2],7.64 µM (active)
same,outcome,[3],inactive
same,outcome,[4],inactive
same,Potency,[5],inactive
O=C(/C=C/c1c(C(=O)O)[nH]c2cc(Cl)cc(Cl)c12)Nc1ccccc1,Potency,[1],3.55 µM (active)
same,Potency,[6],3.16 µM (active)
same,Potency,[2],2.48 µM (active)
same,Potency,[7],1.12 µM (active)
same,Potency,[8],8.91 µM (active)
same,outcome,[3],inactive
same,outcome,[4],inactive
same,Potency,[5],inactive
C=CC(C)(O)CO[C@@H]1O[C@H](CO)[C@@H](O)[C@H](O)[C@H]1O (stereo not given in full),Potency,[1],inactive
same,Potency,[6],inactive
CC1=C2C(=O)O[C@@H](c3ccoc3)[C@]2(C)CCC1,Potency,[1],inactive
same,Potency,[6],inactive
same,outcome,[9],inactive
N#CC1C(=O)Nc2scc(-c3ccc(-c4ccccc4O)cc3)c2C1=O (stereo not given),Potency,[1],2.51 µM (active)
same,Potency,[6],3.16 µM (active)
same,Potency,[2],2.48 µM (active)
same,Potency,[7],6.31 µM (active)
same,Potency,[8],12.6 µM (active)
same,outcome,[3],inactive
same,outcome,[4],inactive
CC1(C)CCC(C)(C)c2cc3c(cc21)Sc1ccccc1N=C3c1ccc(C(=O)O)cc1,Potency,[1],2.51 µM (active)
same,Potency,[6],2.24 µM (active)
same,Potency,[2],1.75 µM (active)
same,Potency,[7],8.91 µM (active)
same,Potency,[8],4.47 µM (active)
same,outcome,[3],inactive
same,outcome,[4],inactive
O=C(O)c1ccc(CCCc2ccc(OCCc3ccc(F)cc3)cc2)o1,Potency,[1],4.47 µM (active)
same,Potency,[6],3.98 µM (active)
same,Potency,[2],2.78 µM (active)
same,Potency,[7],5.01 µM (active)
same,Potency,[8],inactive
same,outcome,[3],inactive
same,outcome,[4],inactive
CC(C)(C)NCC(O)COc1cccc2c1CCCC2=O (stereo not given),Potency,[1],inactive
same,Potency,[6],inactive
COc1cccc(-n2nc(C(=O)O)cc2-c2ccc(C3CCCCC3)c(Cl)c2)c1,Potency,[1],1.78 µM (active)
same,Potency,[6],2.51 µM (active)
same,Potency,[2],1.97 µM (active)
same,Potency,[8],5.01 µM (active)
same,outcome,[3],inactive
same,outcome,[4],inactive
same,Potency,[5],18.6 µM (active)
C=C1CC23CCC4[C@@](C)(CCC[C@@]4(C)C(=O)O)C2CCC1C3 (stereo not given in full),Potency,[1],20 µM (active)
same,Potency,[6],inactive
same,Potency,[2],44.1 µM (active)
same,Potency,[5],inactive
CC(=O)OC[C@@]12[C@@H](OC(C)=O)C[C@@H](C)[C@](C)([C@@H]3C[C@H]4C=CO[C@H]4O3)[C@H]1CCC[C@]21CO1,Potency,[1],inactive
same,Potency,[6],inactive
C/C=C/C=C/C(CC(=O)O)Nc1ccc(C=O)cc1 (stereo not given),Potency,[1],11.2 µM (active)
same,Potency,[6],49.3 µM (active)
same,outcome,[9],inactive
O=C(O)c1cnn(-c2nc3cc(OC(F)(F)F)c(Cl)cc3[nH]2)c1,Potency,[1],5.01 µM (active)
same,Potency,[6],2 µM (active)
same,Potency,[2],5.69 µM (active)
same,Potency,[8],0.794 µM (active)
same,outcome,[3],inactive
same,outcome,[4],inactive
C=CC(C)(C)C1(CC2NC(=O)C3CCCN3C2=O)C(=O)Nc2cc3c(cc21)C=CC(C)(C)O3 (stereo not given),Potency,[1],inactive
same,Potency,[6],inactive
CC(=O)c1c(C)cc(O)cc1O[C@@H]1O[C@H](CO)[C@@H](O)[C@H](O)[C@H]1O,Potency,[1],inactive
same,Potency,[5],inactive
CN1Cc2c(N)cccc2C(c2ccccc2)C1 (stereo not given),outcome,[10],inactive
CC(C)C(=O)c1cn(CC(=O)COc2ccc(Oc3ccccc3)cc2)c2ccc(C(=O)O)cc12,outcome,[4],inactive
"Cc1c2oc3c(C)ccc(C(=O)N[C@@H]4C(=O)NC(C(C)C)C(=O)N5CCC[C@H]5C(=O)N(C)CC(=O)N(C)C(C(C)C)C(=O)O[C@@H]4C)c3nc-2c(C(=O)N[C@@H]2C(=O)NC(C(C)C)C(=O)N3CCC[C@H]3C(=O)N(C)CC(=O)N(C)C(C(C)C)C(=O)O[C@@H]2C)c(N)c1=O (stereo not given in full) (I: T[ξV]P[Sar][ξNMeV] / II: T[ξV]P[Sar][ξNMeV]; ester I:1-I:C, II:1-II:C; linker I:N-II:N via Actinocin(9to1))",outcome,[4],inactive
